Hits are enriched below; roughly 12% of the tested compounds scored in any of these assays.
BAZ2B inh – qHTS Assay for Inhibitors of BAZ2B; Bromodomain adjacent to zinc finger domain protein 2B (Homo sapiens), Q9UIF8; Potency, µM (highest dose often 114 µM), without a hit: top-dose activity change, negative = inhibition, hits mostly inhibitors; AID 504333, 2011; AlphaScreen BAZ2B-H3K14Ac peptide displacement; actives 4.4% (n = 360,000); note: % is set by controls: 0 for no effect and ±100 for the full control effect; nearly all actives have a fitted effect of over 60% in size
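AlphaScreen luminescence quantifies BAZ2B engagement of H3K14Ac peptide; the protein and biotinylated peptide are both at 50 nM final, buffer PBS pH 7.4 with 0.01% Tween-20, all steps at room temperature.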
JMJD2A Tudor – qHTS Assay for Inhibitors of JMJD2A-Tudor Domain | Potency, µM (series often up to 114 µM), for the others: top-dose activity change, negative = inhibition, hits mostly inhibitors | Lysine-specific demethylase 4A (Homo sapiens), O75164 | AlphaScreen JMJD2A-Tudor / H3K4me3 peptide binding | actives 4.4% (n = 390,000); note: % is set by controls: 0 for no effect and ±100 for the full control effect; nearly all actives have a fitted effect of over 50% in size
G9a inh – qHTS Assay for Inhibitors of Histone Lysine Methyltransferase G9a; Histone-lysine N-methyltransferase EHMT2 (Homo sapiens), Q96KQ7; G9a H3K9 monomethylation, AlphaScreen, 2 h; Potency, µM (doses to about 102 µM), for inactives: at the highest dose activity, negative = inhibition, hits mostly inhibitors; actives 8.8% (n = 350,000); AID 504332, 2011; note: % is set by controls: 0 for no effect and ±100 for the full control effect; nearly all actives have a fitted effect of over 75% in size
Target sequence (Q96KQ7 913-1193 limits assumed): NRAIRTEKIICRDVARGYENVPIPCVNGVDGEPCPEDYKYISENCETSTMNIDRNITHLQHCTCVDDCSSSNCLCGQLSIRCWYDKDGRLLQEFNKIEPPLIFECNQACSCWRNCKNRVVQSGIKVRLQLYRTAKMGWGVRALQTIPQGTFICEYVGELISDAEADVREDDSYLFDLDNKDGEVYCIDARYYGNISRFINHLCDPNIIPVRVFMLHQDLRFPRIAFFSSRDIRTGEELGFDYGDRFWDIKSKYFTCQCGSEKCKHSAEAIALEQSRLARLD
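AlphaScreen read-out: biotin-H3K9 peptide (500 nM) methylation by 20 nM enzyme with 20 uM SAM, 2 h at room temperature after 15 min compound preincubation; anti-monomethyl H3K9 antibody plus donor/acceptor beads, 10 min dark.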
HP1b chromo inh – HTS for Inhibitors of HP1-beta Chromodomain Interactions with Methylated Histone Tails; Chromobox protein homolog 1 (Homo sapiens), P83916; AlphaScreen HP1-beta / biotin-H3K9me3 peptide binding; Potency, µM (titrated, usually from 114 µM), for the others: at the top dose activity change, negative = inhibition, actives largely listed as inhibitors; actives 0.56% (n = 390,000); note: nearly all actives have a fitted effect of over 70% in size
Target sequence (P83916 whole entry, looked up): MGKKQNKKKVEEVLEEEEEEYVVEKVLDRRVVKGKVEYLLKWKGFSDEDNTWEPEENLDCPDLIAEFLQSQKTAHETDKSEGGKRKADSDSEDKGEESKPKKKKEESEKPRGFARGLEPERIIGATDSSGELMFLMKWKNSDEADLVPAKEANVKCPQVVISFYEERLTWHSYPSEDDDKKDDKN
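HP1-beta protein (50 nM final) preincubated 30 min at room temperature with biotinylated H3(1-18)K9me3 peptide (50 nM) in PBS pH 7.4, 0.01% Tween-20, then compound added for 30 min. AlphaScreen streptavidin donor/nickel chelate acceptor beads (10 ug/mL final), 30 min dark, luminescence read.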
Sfp inh – qHTS Assay for Inhibitors of Bacillus subtilis Sfp phosphopantetheinyl transferase (PPTase); 4'-phosphopantetheinyl transferase ffp (Bacillus subtilis), Q9F4F7; Biochemical Sfp PPTase activity, qHTS; Potency, µM, for inactives: largest response in the series, negative = inhibition, hits mostly inhibitors; actives 3.5% (n = 310,000);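 note: the enzyme is Sfp with the accession as filed and its product quenches rhodamine fluorescence; 0% = enzyme reaction without inhibitor and -100% = no enzyme wells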
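After 15 min at room temperature with compound, 15 nM Sfp received 5 uM rhodamine-CoA plus 12.5 uM BHQ-2-ybbR (50 mM Hepes pH 7.6, 10 mM MgCl2). Rate came from the fluorescence difference over 30 min, ex 525/em 598 nm.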
Active calls of the source: *; u = inconclusive; x = no result given; [ ] = remark or other dose. Calls come from the whole dose curve; as a rule, active = well fitted curve in the direction sought with a large enough effect; inconclusive = small, poorly fitted or top-dose-only effect, or another doubt; inactive = no such curve, though single readings can be large; an effect the other way counts as inactive or inconclusive. Potency is the fitted concentration of half-maximal effect.

SMILES | BAZ2B inh | JMJD2A Tudor | G9a inh | HP1b chromo inh | Sfp inh
O=C1CC(N2CCN(C(c3ccccc3)c3ccccc3)CC2)C(=O)N1Cc1ccc(N2CCCC2=O)cc1 (stereo unspecified) | u | 4.2% | -10.3% | 33.6% | 7.0%
O=C(CN1C(=O)C(c2ccccc2)Oc2cccnc21)NCc1ccccc1F (stereo unspecified) | -22.8% | 20µM* | -6.5%[59 µM] | 17.6% | 6.5%
COc1ccc(Nc2sc(C(=O)c3ccc(Cl)cc3)c(N)c2C(=O)Nc2ccccc2OC)cc1 | u | u | u | -17.8% | -8.8%
Cc1cc2oc3c(c(=O)c2cc1C)C(c1ccc(C(C)C)cc1)N(CCCN1CCOCC1)C3=O (stereo unspecified) | 10.1% | u | 50.1µM* | 13.2% | -16.3%
COc1ccc(/C=N/N=C2/SCC(=O)N2Cc2ccccc2)cc1 | -0.5% | -5.6% | x | 25.4% | -16.0%
CC(C)CC(=O)N1CCN(Cc2ccc(C(F)(F)F)cc2)CC1 | u | 28.2µM* | x | u | u
O=C(O)c1cc(NN=Nc2ccc(Br)cc2)cc([N+](=O)[O-])c1 | -10.5% | u | 31.6µM* | -2.4% | 7.3%
Cc1nnc(SCC(=O)Nc2ccc3c(c2)OCCO3)s1 | -2.3% | -8.6% | 21.0%[59 µM] | 27.6% | 5.8%
Cc1cc(C(=O)c2cccs2)c(N)s1 | -55.4% | u | 39.8µM* | u | 50.1µM*
CCOc1cccc2sc(N(CCCN(C)C)C(=O)c3ccc(S(=O)(=O)N(C)Cc4ccccc4)cc3)nc12 | -21.4% | -19.4% | u | 3.6% | 56.2µM*
COc1ccc(C(=O)N/N=C/c2ccc(OC)c(COc3ccccc3)c2)cc1 | -26.8% | -18.2% | 30.8% | 23.9% | 3.7%
O=C(NC(Cc1ccccc1)C(=O)N1CCN(c2ccccc2O)CC1)c1ccccc1 (stereo unspecified) | -21.9% | -25.6% | 50.1µM* | 25.3% | x
Cc1ccc(C2/C(=C(\O)c3cnn(-c4ccccc4)c3C)C(=O)C(=O)N2CCN(C)C)o1 (stereo unspecified) | -23.5% | -8.9%[11.4 µM] | -31.7%[59 µM] | 53.0% | u
Fc1ccc(CSc2ccc(-c3ccco3)nn2)cc1 | -9.3% | -11.3% | 1.2%[59 µM] | 19.5% | 50.1µM*
O=C(CN1CCN(c2ccccn2)CC1)Nc1cccc(Br)c1 | -19.2% | -22.0% | 44.7µM* | 53.5% | -8.9%
O=C(O)c1ccccc1/C=N/Nc1nc(N2CCCCC2)nc(N2CCCCC2)n1 | -16.4% | x | -1.8% | x | 13.5%
CSc1cccc(NC(=O)c2c(Cl)cnn2C)c1 | 9.1% | -16.0% | -21.0%[59 µM] | 9.3% | -13.0%
CCOC(=O)c1cc(S(=O)(=O)NCc2ccc(OC)cc2)[nH]n1 | u | u | 12.6µM* | 7.8%[57 µM] | x
Cc1cc(/C=N/NC(=O)c2c(Br)cnn2C)c(C)n1-c1cccc(Br)c1 | 28.2µM* | u | u | u | 2.5%
CC(C)(C)c1ccc(C(=O)NNC(=S)NC(=O)c2cccnc2)cc1 | 3.9% | -25.9% | 10µM* | -14.4% | 9.0%
Cc1ccc(NC(=O)c2ccc([N+](=O)[O-])cc2Cl)nc1 | u | -21.4% | u | -6.1% | -4.9%
O=C(Nc1ccccc1C(=O)NC(Cc1ccc(O)cc1)C(=O)O)c1ccccc1 (stereo unspecified) | -16.5% | -13.9% | 44.7µM* | 5.6% | 12.9%
COc1ccc2ccc(C(C)(C(C)=O)C(=O)OC(C)C)cc2c1 (stereo unspecified) | 61.8% | 90.0% | 3.2%[0.501 µM] | 142.9% | x
COc1ccc(CNC(=O)CCCN2C(=O)CCn3nc(-c4cn(C)c5ccccc45)cc32)cc1 | -12.4% | -15.7% | 7.9%[59 µM] | 19.9%[57 µM] | x
COc1cc2c(cc1NC(=O)C(C)Sc1cccc[n+]1[O-])oc1ccccc12 (stereo unspecified) | 0.8% | -21.0% | u | 18.7% | -53.6%

From PubChem
